This passage reports inhibition results from ChEMBL document CHEMBL1961873, “Compounds: GSK PKIS; Assays: Nanosyn kinase panel” (2012).

In test [1] the test system is Epidermal growth factor receptor (Homo sapiens), P00533 [T790M]. The following applies: at 1 µM.
Test [2] deals with Epidermal growth factor receptor (Homo sapiens), P00533 [L858R,T790M]. The following applies: at 0.1 µM.
Test [3] shares this test system. The following applies: at 1 µM.
Test [4] deals with Ephrin type-A receptor 2 (Homo sapiens) (UniProt P29317). As to conditions: at 0.1 µM.
Ephrin type-A receptor 2 (Homo sapiens), sequence (P29317 whole entry): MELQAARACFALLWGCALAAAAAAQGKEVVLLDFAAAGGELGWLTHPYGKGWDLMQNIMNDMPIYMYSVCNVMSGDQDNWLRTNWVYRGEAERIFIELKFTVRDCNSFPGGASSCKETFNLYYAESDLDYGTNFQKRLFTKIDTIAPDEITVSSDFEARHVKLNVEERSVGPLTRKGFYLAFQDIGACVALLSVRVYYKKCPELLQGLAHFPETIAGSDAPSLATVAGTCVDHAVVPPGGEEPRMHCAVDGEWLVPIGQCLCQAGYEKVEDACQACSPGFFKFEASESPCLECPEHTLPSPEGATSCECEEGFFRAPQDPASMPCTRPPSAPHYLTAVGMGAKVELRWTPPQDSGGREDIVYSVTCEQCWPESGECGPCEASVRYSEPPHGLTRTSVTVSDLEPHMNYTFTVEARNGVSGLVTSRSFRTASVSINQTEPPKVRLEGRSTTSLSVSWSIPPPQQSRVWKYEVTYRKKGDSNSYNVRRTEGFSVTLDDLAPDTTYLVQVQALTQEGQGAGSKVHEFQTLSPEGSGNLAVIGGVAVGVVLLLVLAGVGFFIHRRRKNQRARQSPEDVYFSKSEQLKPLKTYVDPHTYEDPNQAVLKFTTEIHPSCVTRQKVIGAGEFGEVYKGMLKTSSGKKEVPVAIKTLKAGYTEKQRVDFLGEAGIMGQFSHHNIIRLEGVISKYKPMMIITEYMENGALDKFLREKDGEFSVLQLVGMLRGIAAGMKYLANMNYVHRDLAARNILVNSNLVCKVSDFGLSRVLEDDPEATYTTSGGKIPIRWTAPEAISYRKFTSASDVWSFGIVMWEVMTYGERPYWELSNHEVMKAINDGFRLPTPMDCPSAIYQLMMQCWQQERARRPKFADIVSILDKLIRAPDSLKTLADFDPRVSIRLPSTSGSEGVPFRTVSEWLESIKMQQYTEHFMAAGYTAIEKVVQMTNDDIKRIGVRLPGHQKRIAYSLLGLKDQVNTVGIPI
Test [5] has the same target. As to conditions: at 1 µM.
Test [6] has as its target T1, Ephrin type-A receptor 3 (Homo sapiens) (UniProt P29320).
T1 sequence (whole entry): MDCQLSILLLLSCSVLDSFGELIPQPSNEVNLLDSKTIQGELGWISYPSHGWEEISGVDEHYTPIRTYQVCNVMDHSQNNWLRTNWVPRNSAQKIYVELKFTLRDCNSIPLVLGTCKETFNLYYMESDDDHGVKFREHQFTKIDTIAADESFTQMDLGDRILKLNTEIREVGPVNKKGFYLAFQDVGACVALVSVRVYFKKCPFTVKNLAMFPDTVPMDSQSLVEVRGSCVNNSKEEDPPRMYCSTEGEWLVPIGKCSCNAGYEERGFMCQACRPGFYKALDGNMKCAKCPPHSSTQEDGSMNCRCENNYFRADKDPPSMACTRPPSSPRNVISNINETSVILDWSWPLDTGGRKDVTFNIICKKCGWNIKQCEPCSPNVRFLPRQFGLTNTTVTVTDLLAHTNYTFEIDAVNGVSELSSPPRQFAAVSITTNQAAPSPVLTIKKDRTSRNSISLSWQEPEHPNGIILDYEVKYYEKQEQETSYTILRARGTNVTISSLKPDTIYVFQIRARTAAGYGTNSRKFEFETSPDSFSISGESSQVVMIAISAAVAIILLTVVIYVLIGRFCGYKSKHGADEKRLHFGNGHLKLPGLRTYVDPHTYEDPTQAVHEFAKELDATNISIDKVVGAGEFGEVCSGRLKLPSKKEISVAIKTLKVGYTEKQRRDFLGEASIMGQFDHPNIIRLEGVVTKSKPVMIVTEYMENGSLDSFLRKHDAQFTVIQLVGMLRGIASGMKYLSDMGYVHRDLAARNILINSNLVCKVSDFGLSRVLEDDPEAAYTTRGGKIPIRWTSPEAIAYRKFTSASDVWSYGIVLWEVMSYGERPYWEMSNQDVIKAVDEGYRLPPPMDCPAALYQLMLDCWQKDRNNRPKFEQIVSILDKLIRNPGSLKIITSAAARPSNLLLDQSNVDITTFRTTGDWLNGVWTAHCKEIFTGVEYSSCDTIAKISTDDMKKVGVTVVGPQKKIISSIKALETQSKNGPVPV
As to conditions: at 0.1 µM.

Test [7] deals with T1, Ephrin type-A receptor 3 (Homo sapiens). As to conditions: at 1 µM.
Test [8] has as its target Ephrin type-A receptor 4 (Homo sapiens) (UniProt P54764). As to conditions: at 0.1 µM.
The target is the same in test [9]. As to conditions: at 1 µM.
For test [10], the target named is T2, Ephrin type-B receptor 2 (Homo sapiens) (UniProt P29323).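 Further: reported as mean inhibition of EPHB2, from the GSK PKIS dataset.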
T2 sequence (whole entry): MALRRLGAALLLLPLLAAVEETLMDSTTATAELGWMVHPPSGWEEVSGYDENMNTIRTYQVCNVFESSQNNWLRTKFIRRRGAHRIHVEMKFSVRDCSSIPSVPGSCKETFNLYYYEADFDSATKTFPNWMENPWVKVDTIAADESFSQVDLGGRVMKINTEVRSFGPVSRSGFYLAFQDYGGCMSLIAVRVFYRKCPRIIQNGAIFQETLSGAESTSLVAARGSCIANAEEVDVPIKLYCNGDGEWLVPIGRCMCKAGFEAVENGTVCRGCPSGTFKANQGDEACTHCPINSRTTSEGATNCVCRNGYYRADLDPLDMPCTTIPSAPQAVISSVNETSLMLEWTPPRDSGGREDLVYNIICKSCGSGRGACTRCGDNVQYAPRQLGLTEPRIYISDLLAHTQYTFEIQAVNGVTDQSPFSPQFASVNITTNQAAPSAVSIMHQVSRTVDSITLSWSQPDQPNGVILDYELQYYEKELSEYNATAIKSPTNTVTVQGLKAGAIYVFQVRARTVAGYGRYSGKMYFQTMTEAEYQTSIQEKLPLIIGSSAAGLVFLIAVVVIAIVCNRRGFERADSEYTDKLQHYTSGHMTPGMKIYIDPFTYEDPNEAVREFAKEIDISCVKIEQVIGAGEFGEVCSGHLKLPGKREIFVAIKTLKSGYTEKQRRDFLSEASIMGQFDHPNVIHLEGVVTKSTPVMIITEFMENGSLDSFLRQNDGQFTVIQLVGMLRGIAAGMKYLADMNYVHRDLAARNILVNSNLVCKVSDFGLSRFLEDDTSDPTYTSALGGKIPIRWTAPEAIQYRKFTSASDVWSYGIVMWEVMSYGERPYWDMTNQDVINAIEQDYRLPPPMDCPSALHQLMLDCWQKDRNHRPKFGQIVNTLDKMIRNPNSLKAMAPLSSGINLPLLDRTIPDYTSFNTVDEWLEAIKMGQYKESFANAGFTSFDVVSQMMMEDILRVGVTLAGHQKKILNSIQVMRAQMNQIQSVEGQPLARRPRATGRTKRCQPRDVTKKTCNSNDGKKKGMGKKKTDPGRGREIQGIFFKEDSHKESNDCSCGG
The following applies: at 0.1 µM.

Epidermal growth factor receptor (Homo sapiens), P00533 [T790M], sequence (P00533 whole entry T790M): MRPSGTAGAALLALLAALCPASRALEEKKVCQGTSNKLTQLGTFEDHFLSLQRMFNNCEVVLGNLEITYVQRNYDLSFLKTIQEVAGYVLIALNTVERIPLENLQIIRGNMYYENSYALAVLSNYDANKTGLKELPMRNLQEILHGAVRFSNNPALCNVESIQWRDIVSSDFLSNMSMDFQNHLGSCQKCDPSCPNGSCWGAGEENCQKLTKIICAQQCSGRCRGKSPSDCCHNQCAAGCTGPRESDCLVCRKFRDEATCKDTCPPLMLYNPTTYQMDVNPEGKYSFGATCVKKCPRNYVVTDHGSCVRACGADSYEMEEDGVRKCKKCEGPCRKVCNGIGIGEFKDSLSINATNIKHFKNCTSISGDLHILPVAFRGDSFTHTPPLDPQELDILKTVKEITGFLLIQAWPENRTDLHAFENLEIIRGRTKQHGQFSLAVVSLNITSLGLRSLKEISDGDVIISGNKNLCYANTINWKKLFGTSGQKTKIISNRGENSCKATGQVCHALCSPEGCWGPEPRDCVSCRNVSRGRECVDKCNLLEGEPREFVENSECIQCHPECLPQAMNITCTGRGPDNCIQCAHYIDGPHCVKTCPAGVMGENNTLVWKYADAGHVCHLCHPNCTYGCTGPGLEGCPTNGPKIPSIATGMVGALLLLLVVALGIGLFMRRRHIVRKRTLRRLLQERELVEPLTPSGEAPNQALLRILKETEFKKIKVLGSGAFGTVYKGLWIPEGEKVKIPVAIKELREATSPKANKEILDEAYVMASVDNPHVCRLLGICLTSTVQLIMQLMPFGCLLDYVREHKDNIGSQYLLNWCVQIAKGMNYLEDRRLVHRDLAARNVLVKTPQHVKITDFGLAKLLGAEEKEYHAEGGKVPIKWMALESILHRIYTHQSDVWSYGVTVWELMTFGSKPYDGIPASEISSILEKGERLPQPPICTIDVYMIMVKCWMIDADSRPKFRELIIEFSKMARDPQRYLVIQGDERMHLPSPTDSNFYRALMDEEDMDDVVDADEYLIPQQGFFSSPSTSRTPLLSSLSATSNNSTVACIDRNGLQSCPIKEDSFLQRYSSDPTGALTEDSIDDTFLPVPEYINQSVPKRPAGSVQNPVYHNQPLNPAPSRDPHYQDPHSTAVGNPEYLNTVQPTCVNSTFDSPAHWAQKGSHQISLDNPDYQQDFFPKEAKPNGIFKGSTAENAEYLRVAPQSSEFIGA
Epidermal growth factor receptor (Homo sapiens), P00533 [L858R,T790M], sequence (P00533 whole entry T790M/L858R, looked up): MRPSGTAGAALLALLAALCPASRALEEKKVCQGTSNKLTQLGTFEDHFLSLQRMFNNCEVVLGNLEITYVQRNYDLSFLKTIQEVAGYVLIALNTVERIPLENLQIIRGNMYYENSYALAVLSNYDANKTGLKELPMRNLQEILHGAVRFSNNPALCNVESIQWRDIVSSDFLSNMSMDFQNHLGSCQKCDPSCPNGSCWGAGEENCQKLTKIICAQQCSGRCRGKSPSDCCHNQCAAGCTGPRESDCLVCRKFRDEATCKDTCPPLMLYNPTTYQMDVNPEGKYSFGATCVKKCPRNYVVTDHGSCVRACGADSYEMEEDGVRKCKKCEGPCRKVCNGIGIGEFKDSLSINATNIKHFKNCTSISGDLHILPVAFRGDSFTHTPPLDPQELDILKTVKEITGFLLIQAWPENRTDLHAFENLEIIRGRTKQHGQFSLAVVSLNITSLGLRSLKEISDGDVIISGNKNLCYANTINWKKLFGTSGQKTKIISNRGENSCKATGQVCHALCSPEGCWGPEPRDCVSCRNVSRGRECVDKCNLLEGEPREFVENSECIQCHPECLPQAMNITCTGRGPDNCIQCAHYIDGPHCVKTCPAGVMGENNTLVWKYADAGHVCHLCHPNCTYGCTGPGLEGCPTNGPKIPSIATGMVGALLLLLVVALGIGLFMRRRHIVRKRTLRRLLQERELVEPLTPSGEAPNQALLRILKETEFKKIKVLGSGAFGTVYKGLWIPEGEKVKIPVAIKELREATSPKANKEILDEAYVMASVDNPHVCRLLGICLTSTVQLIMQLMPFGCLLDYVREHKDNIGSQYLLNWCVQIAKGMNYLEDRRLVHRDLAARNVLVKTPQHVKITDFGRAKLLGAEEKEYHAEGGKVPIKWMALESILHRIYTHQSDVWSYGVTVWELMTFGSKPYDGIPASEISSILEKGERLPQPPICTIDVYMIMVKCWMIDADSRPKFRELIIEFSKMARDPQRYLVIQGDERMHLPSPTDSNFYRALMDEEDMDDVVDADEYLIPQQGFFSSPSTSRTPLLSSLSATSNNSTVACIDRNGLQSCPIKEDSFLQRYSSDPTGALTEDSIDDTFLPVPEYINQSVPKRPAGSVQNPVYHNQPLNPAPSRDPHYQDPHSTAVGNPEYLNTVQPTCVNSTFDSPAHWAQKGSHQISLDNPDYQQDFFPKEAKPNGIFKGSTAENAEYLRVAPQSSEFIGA
Ephrin type-A receptor 4 (Homo sapiens), sequence (P54764 whole entry): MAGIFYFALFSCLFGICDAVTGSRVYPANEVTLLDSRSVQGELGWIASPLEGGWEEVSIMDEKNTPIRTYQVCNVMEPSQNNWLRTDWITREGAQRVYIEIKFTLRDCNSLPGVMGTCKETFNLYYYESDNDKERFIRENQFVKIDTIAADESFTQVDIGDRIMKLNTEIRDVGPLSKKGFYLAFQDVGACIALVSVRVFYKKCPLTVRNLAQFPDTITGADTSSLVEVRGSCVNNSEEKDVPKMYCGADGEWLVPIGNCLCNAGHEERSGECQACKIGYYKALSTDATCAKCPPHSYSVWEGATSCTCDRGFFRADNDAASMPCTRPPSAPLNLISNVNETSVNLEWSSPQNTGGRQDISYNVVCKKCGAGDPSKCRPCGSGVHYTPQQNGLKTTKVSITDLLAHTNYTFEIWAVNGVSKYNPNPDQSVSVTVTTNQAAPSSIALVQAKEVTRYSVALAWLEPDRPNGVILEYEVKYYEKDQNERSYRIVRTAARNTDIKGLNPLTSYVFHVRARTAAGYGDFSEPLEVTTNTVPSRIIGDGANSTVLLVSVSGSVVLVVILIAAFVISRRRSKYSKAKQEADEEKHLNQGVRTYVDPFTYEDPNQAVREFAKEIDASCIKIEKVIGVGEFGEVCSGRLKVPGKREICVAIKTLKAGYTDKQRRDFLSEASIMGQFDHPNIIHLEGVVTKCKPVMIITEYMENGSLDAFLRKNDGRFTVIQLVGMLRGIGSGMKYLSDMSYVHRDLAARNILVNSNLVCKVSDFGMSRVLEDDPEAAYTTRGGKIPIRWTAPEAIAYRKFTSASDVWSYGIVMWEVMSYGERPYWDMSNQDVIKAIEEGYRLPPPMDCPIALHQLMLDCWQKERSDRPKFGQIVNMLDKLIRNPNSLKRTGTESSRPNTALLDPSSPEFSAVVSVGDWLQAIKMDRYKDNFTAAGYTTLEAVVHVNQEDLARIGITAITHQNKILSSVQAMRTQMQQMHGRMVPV

The inhibition is the change of the read-out against control, counted positive when it falls. Turning to `CS(=O)(=O)CCNCc1ccc(-c2ccc3ncnc(Nc4ccc(OCc5ccccc5)c(Cl)c4)c3c2)o1`, the inhibition in [1] was 17.8%; in [2], -1.01%; in test [3], 2.45%; in [4] it was -2.92%; in test [5], -2.31%; in [6], -2.51%. The inhibition in [7] was determined as 1.66%; in test [8] it was 1.26%; in test [9] it was 9.95%; in test [10], 5.36%.

`c1cnn2ncc(-c3ccnc(Nc4ccc5c(c4)OCCO5)n3)c2c1`: the inhibition in test [1] was 2.42%; in [2], 2.19%; in test [3] it was 7.05%; in [4] it was 2.91%; in test [5], 5.71%; in test [6], 7.54%. Further, the inhibition in [7] is 5.48%; in [8] it was 12%; in test [9] it was 28.2%; in [10], 12.1%.

Take `Cc1nnc(-c2ccc(C)c(-c3ccc(C(=O)Nc4cccc(C#N)c4)cc3)c2)o1`: the inhibition is 2.44% in test [1]; 0.19% in test [2]; 2.34% in [3]; -0.29% in test [4]; -0.3% in [5]; 4.6% in [6]. For the same compound, the inhibition in test [7] turned out to be 2.95%; in test [8], 6.99%; in test [9], 4.3%; in [10] it was 5.86%.

Consider `CCn1c(-c2nonc2N)nc2cnc(Oc3cccc(NC(=O)c4ccc(OCCN5CCOCC5)cc4)c3)cc21`, for which the inhibition in test [1] is 2.18%; in test [2], -0.63%; in test [3], 3.24%; in test [4] it was -2.53%; in test [5], -2.47%; in [6], 3.26%. In addition, the inhibition in test [7] was 4.85%; in test [8] it was 7.53%; in [9] it was 7.73%; in test [10] it was 5.7%.

In the case of `Cc1ccc(NC(=O)c2ccnc(N3CCCC3)c2)cc1-c1ccc(C(=O)NCC2CC2)cc1`, the inhibition in test [1] is 0.9%; in test [2], -0.13%; in test [3], 2.67%; in [4], -2.27%; in test [5] it was -2.02%; in test [6] it was -0.85%. Besides, the inhibition in test [7] was -0.25%; in [8] it was 7.04%; in test [9], 5.58%; in [10], 4.55%.

For `COc1cc(C=NNc2ncnc3c2cnn3-c2ccccc2)ccc1O`, the inhibition stood at 2.02% in [1]; 3.12% in test [2]; 13.3% in test [3]; 3.61% in [4]; 11.4% in test [5]; 4.47% in [6]. The inhibition is 8.46% in [7], 10.2% in test [8], 17.1% in test [9] and 9.57% in test [10].

For the compound `CCn1c(-c2nonc2N)nc2c(C#CC(C)(C)O)nc(CN3CCCC3)cc21`, the inhibition was -1.46% in test [1]; -1.08% in [2]; 0.28% in [3]; -1.52% in test [4]; -2.75% in test [5]; -2.69% in test [6]. Moreover, the inhibition in test [7] is 1.11%; in [8], -7.89%; in [9], -5.06%; in test [10], -4.91%.

Consider `Nc1ncnc2occ(-c3ccc(NC(=O)Nc4cccc(C(F)(F)F)c4)cc3)c12`, for which the inhibition turned out to be 4.59% in test [1]; 0.78% in test [2]; 5.43% in test [3]; 17.2% in test [4]; 85% in test [5]; 18.4% in [6]. Also, the inhibition is 50.6% in [7], 46.8% in test [8], 78.3% in [9] and 74.1% in [10].

Regarding `CCCN1CCC=C(c2ccc(Nc3nc(Nc4ccccc4C(N)=O)c4cc[nH]c4n3)c(C)c2)C1`, the inhibition in test [1] was 25.1%; in [2] it was 7.32%; in test [3], 51.6%; in test [4] it was 1.69%; in test [5], -0.07%; in test [6], 3.53%. The inhibition in test [7] is 2.81%; in test [8], 5.85%; in test [9] it was 10.8%; in test [10], 8.59%.

Turning to `COc1cc2ncn(-c3cc(O[C@H](C)c4ccccc4Cl)c(C(N)=O)s3)c2cc1OC`, the inhibition amounted to 6.04% in test [1]; 3.14% in test [2]; 6.52% in test [3]; 5.44% in test [4]; 6.5% in [5]; 3.58% in test [6]. In addition, the inhibition was 14.3% in [7], 18.9% in test [8], 26.8% in test [9] and 16.6% in [10].

On to `CC1=C(C(=O)Nc2ccc3[nH]ncc3c2)C(c2ccc3ccccc3c2)CC(=O)N1` (configuration not stated), for which the inhibition is 3.65% in test [1]; 4.92% in [2]; 23.5% in test [3]; -0.93% in [4]; 0.37% in test [5]; 3.77% in test [6]. Also, the inhibition is 6.3% in test [7], 6.86% in [8], 10.2% in test [9] and 7.74% in test [10].

As to `COc1cc(C)c(NC(=O)CN(C)C)cc1Nc1nc(Nc2cccc(F)c2C(N)=O)c2cc[nH]c2n1`, the inhibition is 30.3% in test [1]; 14.3% in test [2]; 54.2% in test [3]; 0.91% in [4]; -1.18% in test [5]; 3.57% in test [6]. The inhibition in test [7] was 1.85%; in test [8], 6.35%; in test [9], -1.05%; in test [10], 4.98%.

Consider `Cc1cc(O)cc(C)c1/C=C/c1cncc(-c2nn[nH]n2)c1`, for which the inhibition came to 3.37% in test [1]; 2.15% in test [2]; 2.05% in [3]; 39.5% in test [4]; 84.4% in [5]; 12.4% in test [6]. Further, the inhibition is 34.8% in test [7], 37.4% in [8], 87.6% in test [9] and 15.1% in test [10].

Consider `Fc1cccc(COc2ccc(Nc3ncnc4sc(-c5cccs5)cc34)cc2Cl)c1`, for which the inhibition in test [4] was -3.04%; in test [5], -2.75%; in test [6], -3.5%; in test [7], -1.54%; in test [8], -0.88%; in test [9], 2.82%. The inhibition in test [10] worked out at 5.23%.

Turning to `NS(=O)(=O)c1cccc(-c2ccc3c(NC(=O)C4CC4)n[nH]c3c2)c1`, the inhibition in test [1] is -1.45%; in test [2] it was -1.29%; in test [3], 3.22%; in test [4] it was -4.33%; in [5] it was -3.03%; in [6], -5.8%. For the same compound, the inhibition is -2.02% in test [7], -5.25% in test [8], -5.49% in test [9] and -1.84% in [10].

On to `CCCN1CCC(Oc2cc(Nc3nc(Nc4cccc(F)c4C(N)=O)c4cc[nH]c4n3)c(OC)cc2Cl)CC1`, for which the inhibition is -0.49% in test [1]; -2.63% in test [2]; 2.79% in [3]; -1.48% in test [4]; 0.75% in test [5]; -0.71% in [6]. For the same compound, the inhibition in [7] turned out to be 2.51%; in [8], 3.96%; in test [9] it was 9.42%; in [10], 5.31%.

As to `Cc1ccc(C(=O)NC2CCCCC2)cc1-c1ccc(C(=O)NCC2CC2)cc1`, the inhibition in test [1] is -2.05%; in test [2] it was -0.59%; in [3] it was -0.67%; in test [4] it was 2.02%; in test [5], 1.67%; in test [6], 5.5%. Also, the inhibition turned out to be 5.14% in test [7], 8.35% in test [8], 3.57% in test [9] and 6.79% in [10].
